A short description of test [1]: compounds binding Alexa647 anti-His antibody – biochemical, small-molecule microarray, 635 nm fluorescence, artefact control for SMM control protein annotation, primary screen (AID 1128).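 Further: score merges feature fluorescence with signal-to-noise for each printed compound spot.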 To be noted: higher = more signal.
For test [2], the system named is Human papillomavirus type 1a E7 protein (residues 1-88). The test is described as follows: HPV1a E7 small-molecule binders, primary screen, biochemical, small-molecule microarray, residues 1-88, 635 nm (AID 1129). To be noted: small-molecule microarray binding, fluorescence 635 nm; higher = more signal.
Test [3] addresses Focal adhesion kinase 1 (Homo sapiens) (UniProt Q05397). Briefly: PTK2 protein binding on printed compound slides – biochemical, small-molecule microarray, 635/667 nm fluorescence, BSA, DTT, primary screen (AID 1130).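 Further: composite of spot emission at 667 nm and signal to noise over triplicate slides.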 To be noted: 635 nm fluorescence, higher = more signal.
In test [4] the test system is Fibrinogen (Alexa647-labelled). The test is described as follows: Alexa647-fibrinogen binding to printed small molecules – biochemical, small-molecule microarray, 635/667 nm fluorescence, artefact control for SMM control-protein annotation, profiling panel (AID 1131).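 Further: z-score merges 667 nm fluorescence with per-spot signal-to-noise over triplicate slides.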 To be noted: fibrinogen-A647 binding fluorescence, higher = more signal.
For test [5], the target named is Follistatin (Homo sapiens) (UniProt P19883). The test is described as follows: FST protein binding to printed compounds – biochemical, small-molecule microarray, 635/667 nm fluorescence, primary screen (AID 1132). To be noted: 635 nm fluorescence, higher = more signal.
Follistatin (Homo sapiens), sequence (P19883 whole entry, looked up): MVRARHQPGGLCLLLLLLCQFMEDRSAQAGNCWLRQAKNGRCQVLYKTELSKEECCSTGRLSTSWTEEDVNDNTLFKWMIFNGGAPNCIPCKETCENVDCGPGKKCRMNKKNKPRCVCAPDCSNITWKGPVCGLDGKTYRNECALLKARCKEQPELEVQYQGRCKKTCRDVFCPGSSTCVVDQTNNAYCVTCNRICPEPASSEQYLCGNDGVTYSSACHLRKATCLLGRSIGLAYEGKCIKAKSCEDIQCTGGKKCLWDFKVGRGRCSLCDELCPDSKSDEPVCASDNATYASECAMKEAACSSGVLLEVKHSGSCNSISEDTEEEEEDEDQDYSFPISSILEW
Test [6] has as its target Fibroblast growth factor 2 (Homo sapiens) (UniProt P09038). The test is described as follows: basic fibroblast growth factor binding to printed compounds – biochemical, small-molecule microarray, 635/667 nm fluorescence, primary screen (AID 1133). To be noted: FGF2, fluorescence 635/667, higher = more signal.
A short description of test [7]: JC-1 mitochondrial potential readout, lung cancer cells – cell-based, A549, JC-1 fluorescence, basal, 24 h, 100 nL, profiling panel (AID 1138).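 Further: A549 lung adenocarcinoma cells under basal conditions with no added stimulus; test concentration not given here.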 To be noted: higher = more signal.
The test system of test [8] is Lefty1. Briefly: Lefty1 protein binding to printed compounds – biochemical, small-molecule microarray, 635/667 nm fluorescence, primary screen (AID 1139). To be noted: fluorescence 635/667, higher = more signal.
The subject of test [9] is wheat germ agglutinin (Triticum aestivum), Alexa647-labelled. The test is described as follows: Alexa647-WGA lectin binding to printed small molecules – biochemical, small-molecule microarray, 635/667 nm fluorescence, artefact control for SMM control-protein annotation, profiling panel (AID 1140).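 Further: score merges 667 nm feature emission with signal to noise over triplicate slides.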 To be noted: WGA-A647 binding, 635 nm fluorescence, higher = more signal.
Test [10] has as its target Luciferin 4-monooxygenase (Photinus pyralis) (UniProt P08659). Briefly: inhibition of purified Photinus pyralis luciferase – biochemical, luminescence, purified enzyme, 2006 set, primary screen (AID 1141).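 Further: cell-free assay with purified firefly luciferase at 100 ng per well in PBS; test concentration not given here.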 To be noted: purified firefly luciferase, SteadyGlo luminescence, 30 min; higher = more signal, called active from +8 up or from −8 down.
The test system of test [11] is Wnt5a (protein binding on small-molecule microarray). The test is described as follows: small molecules binding Wnt5a protein – biophysical, small-molecule microarray, 635/667 nm fluorescence, primary screen (AID 1142).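 Further: fluorescence read at 667 nm with signal to noise per printed feature.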 To be noted: 635 nm fluorescence, higher = more signal.
The nature of test [12]: ATP-based viability of Huh7 replicon cells – cell-based, CellTiter-Glo luminescence, basal, 48 h, cytotoxicity control for HCV replication inhibitor project, primary screen (AID 1143).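 Further: Huh7 hepatoma cells carrying a hepatitis C replication reporter with no stimulus; test concentration not given here.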 To be noted: higher = more signal, called active from +8 up or from −8 down.
Test [13] is described as follows: Pseudomonas biofilm growth suppression – PAO1 strain, BacTiter-Glo luminescence, LB-PBS, primary screen (AID 1144). To be noted: P. aeruginosa PAO1 biofilm, 12 h, higher = more signal.
Test [14] can be described thus: basal CRE-LacZ reporter activity in PC12 – cell-based, unstimulated, primary screen (AID 1145). To be noted: no forskolin, luminescence, 4.5 h, higher = more signal, called active from +8 up or from −8 down.
Test [15] is described as follows: forskolin-driven CRE-LacZ activity in PC12 – cell-based, CRE-LacZ reporter, forskolin-stimulated, primary screen (AID 1146).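 Further: PC12 cells with 6xCRE LacZ reporter stimulated by forskolin 10 µM; beta-galactosidase reporter signal reflecting CREB driven transcription.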 To be noted: luminescence, 4.5 h, higher = more signal, called active from +8 up or from −8 down.
In test [16] the target is Streptavidin (Streptomyces avidinii) (UniProt P22629). The test is described as follows: compounds binding control protein streptavidin – biophysical, small-molecule microarray, 635/667 nm fluorescence, artefact control for SMM compound annotation, primary screen (AID 1147).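 Further: signal reflects streptavidin binding to arrayed compounds as a control protein.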 To be noted: higher = more signal.
Streptavidin (Streptomyces avidinii), sequence (P22629 whole entry, looked up): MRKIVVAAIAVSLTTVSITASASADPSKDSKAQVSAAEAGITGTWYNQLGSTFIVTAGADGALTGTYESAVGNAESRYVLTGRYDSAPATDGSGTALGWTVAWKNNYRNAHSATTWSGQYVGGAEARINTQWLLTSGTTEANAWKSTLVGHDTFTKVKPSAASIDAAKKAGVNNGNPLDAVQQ
The nature of test [17]: probe aInhba binding on compound microarray – biochemical, small-molecule microarray, 635/667 nm fluorescence, primary screen (AID 1148).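 Further: score merges 667nm spot fluorescence with signal-to-noise for antibody binding to printed compounds.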 To be noted: higher = more signal.
In test [18] the target is Torsin-1A (Homo sapiens) (UniProt O14656). Briefly: TOR1A wild-type binding on microarray – cell lysate, small-molecule microarray, lysate, 635/667 nm, primary screen (AID 1149). To be noted: COS7 hTOR1A-WT lysate, 635 nm fluorescence, higher = more signal.
Torsin-1A (Homo sapiens), sequence (O14656 whole entry, looked up): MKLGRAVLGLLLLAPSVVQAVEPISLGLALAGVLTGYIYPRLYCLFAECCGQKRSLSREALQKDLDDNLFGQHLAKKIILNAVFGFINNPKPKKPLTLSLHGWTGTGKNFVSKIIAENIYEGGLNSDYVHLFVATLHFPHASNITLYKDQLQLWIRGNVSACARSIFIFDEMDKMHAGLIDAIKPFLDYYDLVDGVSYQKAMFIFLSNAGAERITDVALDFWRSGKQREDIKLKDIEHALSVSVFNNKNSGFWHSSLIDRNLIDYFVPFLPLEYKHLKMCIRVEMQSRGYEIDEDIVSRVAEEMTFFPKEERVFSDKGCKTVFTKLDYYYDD
Test [19] has the same target. The test is described as follows: torsin A mutant lysate binding on microarrays – cell lysate, small-molecule microarray, COS7 lysate, 635/667 nm fluorescence, primary screen (AID 1150).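 Further: score pools 667 nm emission and signal to noise measuring lysate protein binding.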 To be noted: COS7 hTOR1A mutant lysate, 635 nm fluorescence, higher = more signal.
The test system of test [20] is Sonic hedgehog protein (Shh). Briefly: Sonic hedgehog microarray binding compounds – biochemical, small-molecule microarray, 635/667 nm fluorescence, primary screen (AID 1151).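 Further: Shh protein binding to compounds spotted on small-molecule microarray slides; score combines spot fluorescence intensity with signal-to-noise across triplicate slides.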 To be noted: 635 nm fluorescence, higher = more signal.

Activity calls are given as the source filed them. Unless noted, how the calls were made is not given here.

Focal adhesion kinase 1 (Homo sapiens), sequence (Q05397 whole entry, looked up): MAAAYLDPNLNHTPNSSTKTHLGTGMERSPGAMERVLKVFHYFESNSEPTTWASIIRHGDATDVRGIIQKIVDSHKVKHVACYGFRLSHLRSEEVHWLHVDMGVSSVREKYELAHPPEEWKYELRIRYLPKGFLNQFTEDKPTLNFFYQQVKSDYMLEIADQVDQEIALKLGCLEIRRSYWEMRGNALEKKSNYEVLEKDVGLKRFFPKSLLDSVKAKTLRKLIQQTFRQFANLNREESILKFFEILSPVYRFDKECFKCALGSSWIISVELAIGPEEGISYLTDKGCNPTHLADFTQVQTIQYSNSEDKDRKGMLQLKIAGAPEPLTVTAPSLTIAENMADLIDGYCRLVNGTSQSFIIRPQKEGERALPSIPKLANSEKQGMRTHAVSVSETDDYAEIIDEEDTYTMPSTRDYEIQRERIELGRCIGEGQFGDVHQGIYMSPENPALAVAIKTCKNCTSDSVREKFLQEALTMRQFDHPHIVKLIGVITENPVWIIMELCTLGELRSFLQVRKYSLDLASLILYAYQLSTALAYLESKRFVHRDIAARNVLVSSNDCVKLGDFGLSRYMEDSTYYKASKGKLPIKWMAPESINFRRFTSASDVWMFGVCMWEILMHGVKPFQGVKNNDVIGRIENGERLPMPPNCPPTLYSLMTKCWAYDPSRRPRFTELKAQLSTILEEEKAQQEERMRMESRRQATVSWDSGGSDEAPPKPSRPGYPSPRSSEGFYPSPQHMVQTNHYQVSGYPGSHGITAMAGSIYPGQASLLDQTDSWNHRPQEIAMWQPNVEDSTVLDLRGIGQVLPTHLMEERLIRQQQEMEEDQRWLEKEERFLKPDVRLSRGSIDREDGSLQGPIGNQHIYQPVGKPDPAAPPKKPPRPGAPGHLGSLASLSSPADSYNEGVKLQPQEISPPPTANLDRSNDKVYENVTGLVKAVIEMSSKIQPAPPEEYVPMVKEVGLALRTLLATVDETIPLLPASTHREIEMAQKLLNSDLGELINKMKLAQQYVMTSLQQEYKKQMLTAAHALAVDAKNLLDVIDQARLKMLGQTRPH
Fibroblast growth factor 2 (Homo sapiens), sequence (P09038 whole entry, looked up): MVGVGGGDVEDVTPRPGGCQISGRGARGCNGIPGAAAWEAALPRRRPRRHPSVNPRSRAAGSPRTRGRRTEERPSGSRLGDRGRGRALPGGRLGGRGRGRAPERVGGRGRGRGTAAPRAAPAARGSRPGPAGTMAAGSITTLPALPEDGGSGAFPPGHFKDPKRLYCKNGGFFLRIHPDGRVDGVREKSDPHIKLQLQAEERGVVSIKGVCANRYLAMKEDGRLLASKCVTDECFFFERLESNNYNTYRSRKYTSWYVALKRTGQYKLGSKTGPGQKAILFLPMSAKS
Luciferin 4-monooxygenase (Photinus pyralis), sequence (P08659 whole entry, looked up): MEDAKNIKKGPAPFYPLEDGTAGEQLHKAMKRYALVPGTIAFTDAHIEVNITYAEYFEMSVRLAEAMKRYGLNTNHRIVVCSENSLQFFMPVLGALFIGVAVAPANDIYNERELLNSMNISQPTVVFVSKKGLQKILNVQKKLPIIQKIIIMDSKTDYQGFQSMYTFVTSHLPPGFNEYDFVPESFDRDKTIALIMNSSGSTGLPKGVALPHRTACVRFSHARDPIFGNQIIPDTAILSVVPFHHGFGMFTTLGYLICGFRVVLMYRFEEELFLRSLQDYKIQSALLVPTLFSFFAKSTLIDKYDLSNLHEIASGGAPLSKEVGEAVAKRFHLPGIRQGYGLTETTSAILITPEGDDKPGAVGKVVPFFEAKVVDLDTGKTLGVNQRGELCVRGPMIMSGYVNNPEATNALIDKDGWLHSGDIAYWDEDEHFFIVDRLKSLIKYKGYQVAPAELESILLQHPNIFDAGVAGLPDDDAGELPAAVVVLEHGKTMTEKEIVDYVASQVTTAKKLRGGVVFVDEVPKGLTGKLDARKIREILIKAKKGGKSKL

Consider `C=CCNC(=O)[C@@H]1[C@H]2C(=O)O[C@H](c3ccccc3)[C@H](c3ccccc3)N2[C@H](c2ccc(OCCO)cc2)[C@@]12C(=O)Nc1ccc(C#CCNC(N)=O)cc12`, for which the composite z-score in test [1] is 0.156; in [2], -0.0352; in [3], 0.0378; in test [4] it was 0.75; in [5], 0.593; in test [6], -0.187. Further, the composite z-score is -0.0354 in [8]; 0.671 in [9]; 0.0977 in test [11]; 0.987 in test [16]; -0.0195 in test [17]; 0.564 in test [18]. In addition, the composite z-score in test [19] came to 0.19; in [20], 0. The z-score in test [7] was -0.844; in test [10], -0.851 (inactive); in test [12], 0.414 (inactive); in test [13], 0.0575 (inactive); in [14] it was 0.155 (inactive); in test [15], 0.0297 (inactive).

With `COC(=O)[C@@]1(Cc2ccc(F)cc2)[C@H]2c3cc(C(=O)N(C)C)n(Cc4ccsc4Br)c3C[C@H]2CN1C(=O)c1ccccc1`, the composite z-score in [1] was 0.77; in [2], 1.12; in test [3], 1.96; in [4] it was 1.04; in [5] it was -0.161; in [6], 0.021. In addition, the composite z-score in test [8] was -0.675; in test [9], 1.04; in [11] it was 2.41; in test [16], 1.66; in test [17], 2.03; in [18], -0.0698. In addition, the composite z-score in test [19] was 0.39; in [20] it was -0.635. The z-score in test [7] is -0.51; in [10], 1.18 (inactive); in [12], -1.49 (inactive); in test [13], 0.00128 (inactive); in test [14], 1.73 (inactive); in test [15], -0.0932 (inactive).

Take `Cc1ccc(S[C@]2(C(=O)NCc3ccccc3)CC(=O)N(Cc3ccccc3C(F)(F)F)[C@@H]2c2ccc(CO)cc2I)cc1`: the composite z-score is 1.53 in [1]; -0.645 in test [2]; 0.258 in test [3]; -0.201 in test [4]; 0.0443 in test [5]; -0.402 in [6]. Also, the composite z-score in test [8] was -1.25; in [9], 0.0776; in test [11] it was -0.264; in test [16] it was -0.464; in [17], 0.144; in test [18], -0.545. Besides, the composite z-score was -0.45 in [19] and -0.26 in test [20]. The z-score in test [7] was 1.28; in test [10] it was -0.913 (inactive); in test [12], -1.5 (inactive); in test [13], 1.59 (inactive); in [14] it was 1.06 (inactive); in [15] it was 2.24 (inactive).

In the case of `C=CCNC(=O)[C@@H]1[C@H]2C(=O)O[C@H](c3ccccc3)[C@H](c3ccccc3)N2[C@H](c2ccc(O)cc2)[C@@]12C(=O)Nc1ccc(C#CC3=CCCCC3)cc12`, the composite z-score in test [1] was found to be 0.844; in [2], 1.18; in test [3], 0.721; in test [4] it was 0.668; in [5] it was 1.24; in test [6], 0.494. In addition, the composite z-score in test [8] amounted to 1.43; in test [9], 1.06; in [11], 0.779; in [16], 1.72; in test [17], 1.05; in test [18], 0.857. In addition, the composite z-score in [19] is 0.975; in test [20], 2.03. For the same molecule, the z-score in [7] is 0.22; in test [10], -0.806 (inactive); in [12], -4.01 (inactive); in test [13], -0.909 (inactive); in test [14], 0.119 (inactive); in [15], -0.679 (inactive).

The values are drawn from PubChem BioAssay.
